# High-throughput results from PubChem BioAssay.
# The list is not random: actives were taken first. Their share in the collection is about 15%.
# TDP1 cell noCPT – qHTS for Inhibitors of human tyrosyl-DNA phosphodiesterase 1 (TDP1): qHTS in cells in absence of CPT; DT40 Tdp1-/- hTDP1 cells, no CPT, ATP luminescence, 48 h; Potency, µM (top dose mostly 46.2 µM), for inactives: at the top dose activity change, negative = growth inhibition, most hits filed as inhibitors; hit rate 15% among 420,000; note: nearly all actives have a fitted effect of over 55% in size
#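 DT40 Tdp1-/-;hTDP1 cells, no CPT (DMSO vehicle only), 400 cells/well; compounds pin-transferred; ≥48 hr, 37 °C; CellTiter-Glo 30 min RT dark, luminescence read.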
# ELG1 DNA repair – inhibitors of ELG1-dependent DNA repair in HEK293T cells; HEK293T ELG1-luciferase reporter, luminescence, 16 h; DNA damage induced by 5-fluorouridine; Potency, µM (titrated, usually from 46.1 µM), for inactives: at the top dose activity change, negative = inhibition, actives largely listed as inhibitors; hit rate 2.3% among 330,000; AID 504467; note: nearly all actives have a fitted effect of over 55% in size
#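 DMSO vehicle served as the neutral condition. Each well held 2,000 cells given 5-fluorouridine plus compound; after 16 hr at 37 °C/5% CO2, ONE-Glo was added and luciferase measured 30 min later.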
# RORgamma inh – blocks mouse ROR gamma transcriptional activity. P51450. Drosophila S2 Gal4-RORgamma UAS-luciferase reporter, 20 h. Potency, µM (doses to about 53.6 µM), for the others: at the highest dose activity change, negative = inhibition, most hits filed as inhibitors. hit rate 5.4% among 310,000. AID 2551; note: nearly all actives have a fitted effect of over 60% in size
# Target sequence (P51450 whole entry, looked up, the tested form may be a part): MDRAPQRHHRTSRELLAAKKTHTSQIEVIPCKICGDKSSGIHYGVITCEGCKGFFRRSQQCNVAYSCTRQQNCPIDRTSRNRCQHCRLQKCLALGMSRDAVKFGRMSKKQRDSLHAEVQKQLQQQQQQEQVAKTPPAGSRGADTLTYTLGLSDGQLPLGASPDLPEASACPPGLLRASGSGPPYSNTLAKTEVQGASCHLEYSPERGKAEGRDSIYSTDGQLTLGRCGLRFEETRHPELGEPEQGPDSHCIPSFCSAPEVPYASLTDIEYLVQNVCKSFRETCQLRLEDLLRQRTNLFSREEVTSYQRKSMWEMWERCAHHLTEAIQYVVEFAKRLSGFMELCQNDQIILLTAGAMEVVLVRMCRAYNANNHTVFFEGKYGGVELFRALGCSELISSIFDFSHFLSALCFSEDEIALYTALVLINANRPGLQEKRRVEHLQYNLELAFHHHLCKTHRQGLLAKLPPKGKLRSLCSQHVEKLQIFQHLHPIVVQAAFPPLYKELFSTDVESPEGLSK
#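 Schneider cells (Drosophila), stable Gal4 DBD–ROR gamma + UAS-luc; 1 hr cmpd preincubation; Cu2+ induction 700 uM final; 20 hr ambient; luminescence.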
# VP16 counter – counter-screen for ROR gamma inhibitors: Gal4-VP16 reporter. Potency, µM (doses to about 53.6 µM), for inactives: top-dose activity, negative = inhibition, usual class: inhibitors. hit rate 3.5% among 310,000. AID 2546. Drosophila S2 Gal4-VP16 UAS-luciferase, luminescence, 20 h;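 note: Gal4-VP16 expression switched on by copper sulfate through the metallothionein promoter; nearly all actives have a fitted effect of over 50% in size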
# DT40 TDP1 CPT – DT40-hTDP1 cell growth loss with CPT; chicken DT40 Tdp1-/-;hTDP1 cells + 20 nM CPT, ATP luminescence, 48 h; Potency, µM (series often up to 46.2 µM), for inactives: at the highest dose activity change, negative = growth inhibition, most hits filed as inhibitors; hit rate 12% among 420,000; note: nearly all actives have a fitted effect of over 55% in size
#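 Chicken DT40 Tdp1-/- cells stably complemented with human TDP1 were seeded at 400 cells/well in medium containing 20 nM camptothecin, exposed to pin-transferred compounds, and grown at 37 °C for at least 48 hr. Viability was read as ATP luminescence.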
# 12-LOX inh – ALOX12 (human) lipoxygenase inhibition; P18054; Potency, µM (top dose mostly 108 µM), inactives show top-dose activity change, negative = inhibition, most hits filed as inhibitors; hit rate 1.1% among 580,000; purified 12hLO, xylenol orange hydroperoxide absorbance; AID 1671190
#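 Purified human 12hLO at 150 nM in 25 mM Hepes, 0.01% Triton X-100, pH 7.0, preincubated 15 min at room temperature with compound. Reaction started with 40 uM arachidonic acid, 30 min at room temperature. Hydroperoxide measured by Fe-xylenol orange, 573/405 nm absorbance ratio.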
# * = called active by the depositor; ? = inconclusive; / = not tested or not shown; ! = not confirmed by another sample; [ ] = remark or other dose. Calls come from the whole dose curve; as a rule, active = well fitted curve in the direction sought with a large enough effect; inconclusive = small, poorly fitted or top-dose-only effect, or another doubt; inactive = no such curve, though single readings can be large; an effect the other way counts as inactive or inconclusive. % is set by controls: 0 for no effect and ±100 for the full control effect; potency is the fitted concentration of half-maximal effect.
SMILES,TDP1 cell noCPT,ELG1 DNA repair,RORgamma inh,VP16 counter,DT40 TDP1 CPT,12-LOX inh
Cc1noc([C@@H]2CN(Cc3cccnc3)C[C@H]2CO)n1,/,/,/,/,/,13%
Cc1cc(C2N=C(N)Nc3nc4ccccc4n32)c(C)n1-c1ccccc1Cl (stereo not drawn),?,-18%,-28%,-4%,21µM*,?
C[C@]12c3[nH]c4cc(-c5ccco5)ccc4c3CCN1C(=O)[C@@H](CC(=O)NCCCn1ccnc1)C[C@@H]2C(=O)N1CCCCC1,-9%,-1%,/,/,?,7%
COc1cc(OC)c(NC(=S)Nc2cccc(C)c2)cc1Cl,9.2µM*,4%,10µM*,?,-27%,?
COc1cccc(-c2nnc(NC(=O)c3ccccc3Br)o2)c1,?,?,5µM*,3.2µM*,?,1%
CN(CC(=O)NC(=O)NC1CC1)Cc1cccc(C#N)c1,/,/,/,/,/,-29%
CC(=O)c1ccc(C(=O)N2CCN(C(c3ccc(F)cc3)c3ccc(F)cc3)CC2)s1,/,/,/,/,/,1%
COc1ccc(/C(C)=N/OC/C(O)=C(\C#N)c2nc3ccccc3[nH]2)c(OC)c1,10%,11%,20µM*,?,-19%,1%
COc1cc2c(cc1OC)CN(C(=O)c1ccc3nc[nH]c3c1)CC2,3.3µM*,3%,-4%,-11%,3.3µM*,-8%
N/C(=N\c1nc2ccccc2o1)NC(=O)c1ccccc1,?,?,7.1µM*,-25%,?,2%
COC(=O)Cc1csc(NC(=O)Cc2c(C)c3ccc(O)cc3oc2=O)n1,/,/,/,/,/,-4%
CC1CCN(C(=O)c2ccc(CN3C(=O)NC4(CCS(=O)(=O)CC4)C3=O)cc2)CC1,/,/,/,/,/,20%
Cc1cc(=O)[nH]c(N/N=C/c2cc(C)n(CC(F)(F)F)c2C)n1,7.3µM*,?,6%,1%,8.2µM*,12%
COC(=O)[C@H](NC(=O)Nc1cc(C)cc(C)c1)C(C)C,/,/,/,/,/,-9%
COc1ccc(-c2ccc(NS(=O)(=O)c3cc(C)c(C)cc3C)cc2)nn1,?,/,/,/,21µM*,?
O=C(N/N=C/c1ccc(F)cc1)c1cc(-c2ccc3c(c2)OCO3)n[nH]1,23µM*,6%,17%,-10%,15%,-15%
O=C(N[C@@H](Cc1c[nH]c2ccccc12)C(=O)O)c1ccc(Cl)cc1,-14%,14%,11%,2%,-8%,-13%
O=C(COc1ccccc1)N[C@H]1CO[C@H]2[C@@H]1OC[C@H]2OC(=O)Nc1ccccc1,/,/,/,/,/,-3%[176 µM]
CCc1nc(SCC(=O)Nc2nnc(CC)s2)c2c(=O)n(C)c(=O)n(C)c2n1,8.2µM*,16µM*,36%,?,6.5µM*,-14%
O=C(Nc1ccc2c(c1)OCCO2)C1CN(S(=O)(=O)C2CC2)CC12CCCCC2 (stereo not drawn),/,/,/,/,/,48%
COc1cccc(C(Nc2ncc(C(F)(F)F)cc2Cl)c2nccn2C)c1 (stereo not drawn),/,/,/,/,/,15%
O=C(COc1ccc(Cl)cc1Br)OCC(=O)c1ccc(-c2ccccc2)cc1,/,/,/,/,/,5%
CC(=O)C1=C(c2ccc(C)c(C)c2)N(C(C)=O)n2c(nnc2-c2ccc(Cl)cc2)S1,4.6µM*,/,/,/,5.2µM*,-24%
O=C(CN1CCCC1)N/N=C/c1c(O)ccc2ccccc12,?,5.2µM*,3.2µM*,3.2µM*,?,-1%
Cc1cc2cc(CN(CCN3CCOCC3)C(=O)Nc3ccccc3F)c(=O)[nH]c2cc1C,?,?,28%,7%,?,4%
SMILES,TDP1 cell noCPT,ELG1 DNA repair,RORgamma inh,VP16 counter,DT40 TDP1 CPT,12-LOX inh
COc1cnc(-c2ccccn2)nc1Oc1ccc(Cl)cc1,1.5µM*,?,3.5µM*,8.9µM*,1.6µM*,2%
CN(/N=C/c1cc(Br)cc(Br)c1O)c1ccccc1,3%,5%,4%,10%,2%,-19%
CC(C)Oc1ccc(Cc2cnc(=S)[nH]c2N)cc1,?,10%,11µM*,-24%,-26%,35µM*
COc1ccc2oc(=O)c(C(=O)Nc3cccc(C(=O)O)c3)cc2c1,-10%,/,/,/,-15%,0%
COc1cccc(NC(=S)NC(Cc2ccccc2)c2ccccc2)c1 (stereo not drawn),16µM*,/,/,/,?,40µM*
CNc1nc(-c2ccccc2CN(C)C)nc2ccccc12,?,/,?,-19%,?,?
O=C(c1ccco1)N1CCCC(Cc2nc(C3CCOCC3)no2)C1 (stereo not drawn),/,/,/,/,/,16%
CNC(=O)N1C[C@@H](CN(C)C)[C@H](NC(=O)CC2CCCC2)C1,/,/,/,/,/,64%
Cc1ccccc1NC(=O)c1ccc(F)c(S(=O)(=O)N2CCN(c3ccccn3)CC2)c1,11µM*,23µM*,?,?,28µM*,?
O=C(COC(=O)Cc1n[nH]c(=O)c2ccccc12)NCC(=O)Nc1ccc(F)c(F)c1F,/,/,/,/,/,-7%
COCC(=O)N1CC[C@]2(O)CCN(C(=O)c3ccn(C)c3C)C[C@@H]2C1,/,/,/,/,/,40%
CN1CCN(CCC(=O)Nc2ccc(OCc3ccccc3)cc2)CC1,-2%,?,-26%,0%,-11%,-20%
CC/C(=N/NC(=O)c1ccccc1O)c1c(C)[nH]n(-c2ccccc2)c1=O,1.8µM*,/,/,/,2.1µM*,?
COc1ccc(CNC(=O)c2cc3cc(OC)ccc3oc2=O)cc1,12µM*,-17%,?,-5%,18µM*,-18%
O=C(CCOc1ccccc1)Nc1nnc(-c2ccc3c(c2)OCCO3)o1,?,-12%,8.9µM*,20µM*,?,0%
CCCCNC(=O)c1nc(C2CCN(S(=O)(=O)c3ccc(F)c(F)c3)CC2)oc1-c1ccccc1,6.5µM*,/,/,/,10µM*,19%
O=C(NCCN1CCCC1)c1c[nH]c2ccccc12,/,/,/,/,/,-19%
CC(C)(C)C(=O)N1N=C(c2cccs2)CC1c1ccc2nccnc2c1 (stereo not drawn),/,/,/,/,/,1%
